According to PubChem BioAssay AID1159580 (chemical genetic matrix, 2015):
The campaign covered roughly 5,500 compounds. About 2,000 (36%) were called active. Another 18% or so got no clear call; they are omitted. Cut-off read from the data, not from the text of the source: active = normalized growth mostly below about 0.91 (no sharp cut-off); inconclusive = no clear call, values can overlap the other calls; inactive = mostly above about 0.92. The list shows a part of the results.

Assay: chemical genetic growth profiling, strain panel (AID 1159580);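 note: tested at 20 µM; growth read once vehicle control cultures reached saturation at 30 °C; 1 = growth at the plate median or of vehicle wells; lower values mean less growth of the strain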
Settings: growth OD

Measured: normalized growth

O=C(Cc1cccs1)NC1C(=O)N2C(C(=O)[O-])=C(C[n+]3ccccc3)CSC12 (stereo unspecified)
inactive: S. cerevisiae deletion strains, locus YJR075W, strain HOC1, stronger effect = lower value 1.01 | S. cerevisiae deletion strains, locus YKL009W, strain mrt4, stronger effect = lower value 0.989 | S. cerevisiae deletion strains, locus YKL068W, stronger effect = lower value 1.01 | S. cerevisiae deletion strains, locus YKL085W, strain MDH1 (second series), stronger effect = lower value 1 | S. cerevisiae deletion strains, locus YKL085W, strain MDH1, stronger effect = lower value 1 | S. cerevisiae deletion strains, locus YKL160W, strain elf1, stronger effect = lower value 1 | S. cerevisiae deletion strains, locus YKL190W, strain CNB1, stronger effect = lower value 1.01 | S. cerevisiae deletion strains, locus YKR001C, strain vps1, stronger effect = lower value 0.992 | S. cerevisiae deletion strains, locus YKR026C, strain gcn3, stronger effect = lower value 0.988 | S. cerevisiae deletion strains, locus YKR091W, strain srl3, stronger effect = lower value 0.985 | S. cerevisiae deletion strains, locus YLL001W, strain dnm1, stronger effect = lower value 0.979 | S. cerevisiae deletion strains, locus YLL026W, stronger effect = lower value 0.997 | S. cerevisiae deletion strains, locus YLL041C, strain sdh2, stronger effect = lower value 0.994 | S. cerevisiae deletion strains, locus YLR027C, strain aat2, stronger effect = lower value 0.989 | S. cerevisiae deletion strains, locus YLR039C, strain RIC1, stronger effect = lower value 1.01 | S. cerevisiae deletion strains, locus YLR058C, strain SHM2, stronger effect = lower value 0.99 | S. cerevisiae deletion strains, locus YLR102C, strain apc9, stronger effect = lower value 0.997 | S. cerevisiae deletion strains, locus YLR221C, strain rsa3, stronger effect = lower value 0.99 | S. cerevisiae deletion strains, locus YLR258W, strain gsy2, stronger effect = lower value 0.986 | S. cerevisiae deletion strains, locus YLR262C, strain YPT6 (second series), stronger effect = lower value 0.973 | S. cerevisiae deletion strains, locus YLR262C, strain YPT6, stronger effect = lower value 1.03 | S. cerevisiae deletion strains, locus YLR268W, strain sec22, stronger effect = lower value 0.979 | S. cerevisiae deletion strains, locus YLR320W, strain mms22, stronger effect = lower value 0.979 | S. cerevisiae deletion strains, locus YLR330W, strain CHS5, stronger effect = lower value 1.01 | S. cerevisiae deletion strains, locus YLR342W, strain FKS1 (second series), stronger effect = lower value 0.956 | S. cerevisiae deletion strains, locus YLR342W, strain FKS1, stronger effect = lower value 0.986 | S. cerevisiae deletion strains, locus YLR357W, strain rsc2, stronger effect = lower value 0.937 | S. cerevisiae deletion strains, locus YLR370C, strain arc18, stronger effect = lower value 0.989 | S. cerevisiae deletion strains, locus YLR371W, strain rom2, stronger effect = lower value 0.985 | S. cerevisiae deletion strains, locus YLR384C, strain iki3, stronger effect = lower value 0.974 | S. cerevisiae deletion strains, locus YLR418C, strain cdc73, stronger effect = lower value 0.949 | S. cerevisiae deletion strains, locus YML016C, strain PPZ1, stronger effect = lower value 0.999 | S. cerevisiae deletion strains, locus YML032C, strain rad52, stronger effect = lower value 0.973 | S. cerevisiae deletion strains, locus YML120C, strain ndi1, stronger effect = lower value 1 | S. cerevisiae deletion strains, locus YML124C, strain tub3, stronger effect = lower value 0.999 | S. cerevisiae deletion strains, locus YMR058W, strain fet3, stronger effect = lower value 0.984 | S. cerevisiae deletion strains, locus YMR078C, strain ctf18, stronger effect = lower value 0.999 | S. cerevisiae deletion strains, locus YMR125W, strain sto1, stronger effect = lower value 0.983 | S. cerevisiae deletion strains, locus YMR129W, stronger effect = lower value 1 | S. cerevisiae deletion strains, locus YMR205C, strain PFK2, stronger effect = lower value 0.978 | S. cerevisiae deletion strains, locus YMR223W, strain ubp8, stronger effect = lower value 0.982 | S. cerevisiae deletion strains, locus YMR231W, strain pep5, stronger effect = lower value 0.991 | S. cerevisiae deletion strains, locus YMR307W, strain GAS1, stronger effect = lower value 0.997 | S. cerevisiae deletion strains, locus YNL067W, strain RPL9B, stronger effect = lower value 1.02 | S. cerevisiae deletion strains, locus YNL071W, strain lat1, stronger effect = lower value 0.999 | S. cerevisiae deletion strains, locus YNL128W, strain TEP1, stronger effect = lower value 1.01 | S. cerevisiae deletion strains, locus YNL153C, strain GIM3, stronger effect = lower value 1.03 | S. cerevisiae deletion strains, locus YNL209W, strain ssb2, stronger effect = lower value 0.984 | S. cerevisiae deletion strains, locus YNL233W, strain BNI4, stronger effect = lower value 1.02 | S. cerevisiae deletion strains, locus YNL248C, strain rpa49, stronger effect = lower value 0.985 | S. cerevisiae deletion strains, locus YNL250W, strain rad50, stronger effect = lower value 0.972 | S. cerevisiae deletion strains, locus YNL271C, strain bni1, stronger effect = lower value 0.992 | S. cerevisiae deletion strains, locus YNL298W, strain CLA4, stronger effect = lower value 0.986 | S. cerevisiae deletion strains, locus YNL307C, strain MCK1, stronger effect = lower value 0.991 | S. cerevisiae deletion strains, locus YNL322C, strain KRE1 (second series), stronger effect = lower value 0.985 | S. cerevisiae deletion strains, locus YNL322C, strain KRE1, stronger effect = lower value 1 | S. cerevisiae deletion strains, locus YNR049C, strain mso1, stronger effect = lower value 0.975 | S. cerevisiae deletion strains, locus YNR052C, strain pop2, stronger effect = lower value 0.989 | S. cerevisiae deletion strains, locus YOL006C, strain TOP1, stronger effect = lower value 1.02 | S. cerevisiae deletion strains, locus YOL012C, strain htz1 0.724 | S. cerevisiae deletion strains, locus YOL147C, strain pex11, stronger effect = lower value 0.992 | S. cerevisiae deletion strains, locus YOR001W, strain rrp6, stronger effect = lower value 0.988 | S. cerevisiae deletion strains, locus YOR061W, strain CKA2, stronger effect = lower value 1 | S. cerevisiae deletion strains, locus YOR069W, strain VPS5, stronger effect = lower value 1 | S. cerevisiae deletion strains, locus YOR070C, strain gyp1, stronger effect = lower value 0.974 | S. cerevisiae deletion strains, locus YOR080W, strain dia2, stronger effect = lower value 0.971 | S. cerevisiae deletion strains, locus YOR083W, strain WHI5, stronger effect = lower value 0.974 | S. cerevisiae deletion strains, locus YOR106W, strain vam3, stronger effect = lower value 0.973 | S. cerevisiae deletion strains, locus YOR136W, strain idh2, stronger effect = lower value 0.998 | S. cerevisiae deletion strains, locus YOR144C, strain elg1, stronger effect = lower value 0.997 | S. cerevisiae deletion strains, locus YOR184W, strain ser1, stronger effect = lower value 0.983 | S. cerevisiae deletion strains, locus YOR265W, strain rbl2, stronger effect = lower value 1 | S. cerevisiae deletion strains, locus YOR270C, strain vph1, stronger effect = lower value 0.942 | S. cerevisiae deletion strains, locus YOR290C, strain snf2, stronger effect = lower value 0.991 | S. cerevisiae deletion strains, locus YOR316C, strain cot1, stronger effect = lower value 0.994 | S. cerevisiae deletion strains, locus YPL051W, strain arl3, stronger effect = lower value 0.983 | S. cerevisiae deletion strains, locus YPL055C, strain LGE1, stronger effect = lower value 1.03 | S. cerevisiae deletion strains, locus YPL078C, strain atp4, stronger effect = lower value 0.988 | S. cerevisiae deletion strains, locus YPL106C, strain sse1, stronger effect = lower value 0.939 | S. cerevisiae deletion strains, locus YPL240C, strain hsp82, stronger effect = lower value 0.992 | S. cerevisiae deletion strains, locus YPR119W, strain clb2, stronger effect = lower value 0.997 | S. cerevisiae deletion strains, locus YPR141C, strain kar3, stronger effect = lower value 1.01 | S. cerevisiae deletion strains, locus YPR163C, strain tif3, stronger effect = lower value 0.997 | S. cerevisiae deletion strains, locus YPR167C, strain met16, stronger effect = lower value 0.988 | S. cerevisiae deletion strains, strain wtn01, stronger effect = lower value 0.978 | S. cerevisiae strains, strain wild type, stronger effect = lower value 0.998
